Structures are written as SMILES. Screen size: about 50,000 compounds; about 800 (1.6%) showed an effect of 50% or more. This is one part of a sample in which strong results are shown more often than they occur.

The results in this text go back to PubChem BioAssay AID1240 (Sanford-Burnham Center for Chemical Genomics, 2008).

Bcl-2-like protein 10 (Homo sapiens), sequence (Q9HD36 whole entry, looked up): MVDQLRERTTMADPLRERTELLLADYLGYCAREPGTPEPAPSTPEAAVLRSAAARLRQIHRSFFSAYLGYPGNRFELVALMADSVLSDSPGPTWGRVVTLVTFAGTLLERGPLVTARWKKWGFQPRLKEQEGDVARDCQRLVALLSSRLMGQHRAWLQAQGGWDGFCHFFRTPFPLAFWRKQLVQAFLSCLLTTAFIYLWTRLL

This experiment addresses Bcl-2-like protein 10 (Homo sapiens) (UniProt Q9HD36). Kind of experiment: Phenotype converters, Bcl-B/TR3 peptide binding displacement, primary biochemical FP (AID 1240).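 Further: 0% = Bcl-B with tracer peptide and DMSO and 100% = tracer peptide lacking Bcl-B.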 The note with it: GST-Bcl-B / FITC-TR3 peptide fluorescence polarization; stronger effect = higher value; compound at 3.75 mg/L.
Regarding `N#C/C(=C/c1cccc(Cl)c1)c1nc(-c2ccc(Cl)cc2)cs1`, the displacement came out at -4.7%.
As for `O=c1oc2cc(OCc3c(F)c(F)c(F)c(F)c3F)ccc2cc1-c1ccc2ccccc2n1`, the displacement stood at -49.7%.
For `CCOC(=O)c1c(NC(=O)c2ccc(C(=O)c3ccccc3)cc2)sc2c1CCC2`, the displacement was 10.7%.
`CCOc1ccc(N(CC(=O)N2CCOCC2)S(=O)(=O)c2ccc(SC)cc2)cc1`: the displacement stood at -1.3%.
As for `Cc1cccc(OCC(=O)Nc2ccc(C)c(C)c2)c1`, the displacement is -13.9%.
As for `O=C(Cn1cc(/C=C2/C(=O)NC(=O)N(c3cccc(Cl)c3)C2=O)c2ccccc21)Nc1ccccc1`, the figure is 94.7%; as for `COc1ccc(C=C2C(=O)N(c3ccc(C)cc3)C(=S)N(c3ccc(C)cc3)C2=O)cc1C(=O)O`, 15%.
Turning to `COc1ccc(N2C(=O)NC(=O)/C(=C/c3ccc(-c4ccc([N+](=O)[O-])cc4)o3)C2=O)cc1`, the displacement was 46.2%.
Turning to `O=C(O)c1ccc2c(c1)C(=O)N(c1ccc(-c3nnc(-c4ccccc4)o3)cc1)C2=O`, the displacement is 9%.
As for `O=C(COc1ccc2cc(-c3nc4ccccc4s3)c(=O)oc2c1)OCc1ccccc1`, the figure is 53.3%.
Turning to `COc1ccc(CN=Cc2c(O)n(-c3ccc(OC)cc3)c(=O)[nH]c2=O)cc1`, the displacement came to -3.4%.
Turning to `CCOC(=O)C(=O)Nc1ccc(S(=O)(=O)Nc2nccc(C)n2)cc1`, the displacement turned out to be 27.4%.
As to `Cc1ccc(N2C(=O)NC(=O)/C(=C\c3ccsc3)C2=O)cc1`, the displacement turned out to be 66.1%.
`COC(=O)C1=C(C)N=c2s/c(=C\c3ccccc3Cl)c(=O)n2C1c1cccs1` (configuration not stated): the displacement came to 84.9%.
As for `O=C(/C=C\Nc1ccc([N+](=O)[O-])cc1Br)c1ccc2c(c1)OCO2`, the displacement was 3%.
With `COc1ccc(C2=NC(=Cc3ccc(Br)cc3)C(=O)O2)cc1`, the displacement was found to be 22.5%.
Turning to `CCN1C(=O)c2cccc3c(S(=O)(=O)N(C)C)ccc1c23`, the displacement was found to be 6.6%.
In the case of `O=C(Nc1ncc(Cc2ccc(F)cc2)s1)C1CCCO1` (configuration not stated) it was 15.4%.
In the case of `Cc1ccc(C(=O)Nc2cccc3ccccc23)o1` it was 16.6%; in that of `CC(=O)NC1=NC(=O)/C(=C\c2ccc(I)o2)S1`, 20.2%; in that of `O=C(NCC1CCS(=O)(=O)C1)OC1CCCCC1` (configuration not stated), 2%.
Turning to `COc1cc2c(C)nc3c(c(C)nn3-c3ccccc3)c2cc1OC`, the displacement amounted to 59.5%.
In the case of `COc1cccc(/C=C2\N=C(c3ccccc3OC)OC2=O)c1` it was -6%.
Turning to `CCN(CC)c1ccc(NC(=O)c2ccc(Br)cc2)cc1`, the displacement is 9.2%.
Regarding `COC(C(=O)N1CCCCCC1)(c1ccccc1)c1ccccc1`, the displacement is 16.8%.
For `CN1C(=O)NC(=O)/C(=C/c2ccc(-c3cccc(Cl)c3)o2)C1=O`, the displacement came out at 81.5%.
For `O=C(C1=C(O)C(=O)N(c2nncs2)C1c1ccc(F)cc1)c1cccs1` (configuration not stated), the displacement was determined as 109%.
`O=C1C(=Cc2ccc(OCc3ccc(F)cc3)c(Br)c2)C(=O)c2ccccc21`: the displacement is 19.1%.
As to `O=[N+]([O-])c1ccc(N/N=C/c2ccc(-c3ccc(Cl)cc3)o2)cc1`, the displacement is -4%.
As for `CC(=O)c1ccc2c3c(onc13)-c1ccccc1C2=O`, the figure is 2.4%; as for `Cc1ccc(/C=C(\C#N)c2nc(-c3ccc([N+](=O)[O-])cc3)cs2)o1`, 3.5%; as for `O=C(NCc1ccc2c(c1)OCO2)c1ccccc1F`, 14.1%.
`CCOc1ccc(-c2c(C#N)c(N)nc3sc(C#N)c(N)c23)cc1`: the displacement amounted to -1.4%.
With `COC(=O)C1=C(C)N=c2s/c(=C\c3ccc(Cl)cc3)c(=O)n2C1c1ccc(OC)c(OC)c1` (configuration not stated), the displacement is 9.9%.
Consider `CCOc1ccc(N2C(=O)S/C(=C\c3ccc(OC)cc3)C2=O)cc1`, for which the displacement was 13.2%.
On to `CN(C)c1ccc(-c2ncnn2-c2sc3c(c2C#N)CCCC3)cc1`, for which the displacement is 3.1%.
For the molecule `O=C(Nc1cccc([N+](=O)[O-])c1)c1ccc(-c2ccc(Cl)cc2)o1`, the displacement was 9%.
In the case of `O=C1OC(/C=C/c2ccccc2)=NC/1=C/c1ccccc1` it was 13.6%; in that of `Cc1ccc(-n2c(O)c(/C=N/n3cnnc3)c3ccccc3c2=O)cc1`, 5.8%.
Regarding `COc1cc(C(=O)Nc2ccc(Br)cn2)cc(OC)c1OC`, the displacement is -1.3%.
As to `CC(C)NC(=O)COc1ccc(C=C2C(=O)NC(=O)NC2=O)cc1`, the displacement was 1.8%.
Take `Cc1ccc(S(=O)(=O)N/N=C/c2ccc(-c3ccc([N+](=O)[O-])cc3Br)o2)cc1`: the displacement is 2.5%.
In the case of `CC(C)(C)OC(=O)COc1ccc2cc(-c3nc4ccccc4s3)c(=O)oc2c1`, the displacement amounted to 92%.
As for `COc1cc(/C=C2/SC(=S)N(c3ccccc3)C2=O)ccc1OC(=O)c1ccc(F)cc1`, the figure is 4.7%.
As to `COc1cc(/C=C2/SC(=S)N(Cc3ccccc3)C2=O)cc(Cl)c1OCc1ccccc1`, the displacement is 12.4%.
For `O=C(Cc1ccc(Cl)cc1)Nc1ccc(Cl)cn1`, the displacement amounted to 8.8%.
For the molecule `CC1CCCN(Cc2c(O)ccc3cc(-c4nc5ccccc5[nH]4)c(=O)oc23)C1` (configuration not stated), the displacement was determined as 106%.
On to `CC(=O)Oc1ccc2c(C)cc(=O)oc2c1C`, for which the displacement is -10.7%.
Take `Cc1cccc(N2C(=O)NC(=O)/C(=C/c3ccc(-c4ccc(C(=O)O)cc4)o3)C2=O)c1`: the displacement was -58.8%.
With `COc1ccc(C2=NC(=Cc3cccc4ccccc34)C(=O)O2)cc1`, the displacement was determined as 108%.
As for `O=C(Nc1ccc(Cl)c(-c2nc3ccccc3o2)c1)c1cccc(F)c1`, the figure is -5.1%.
Turning to `Cc1ccc(OCCOc2ccccc2/C=C2/SC(=S)N(C)C2=O)cc1`, the displacement worked out at 3.3%.
`O=C1/C(=C/c2cn(-c3ccccc3)nc2-c2cccs2)SC(=S)N1Cc1ccccc1`: the displacement came out at 115%.
As to `O=C(Cn1cc(/C=C2/C(=O)NC(=S)N(c3ccccc3F)C2=O)c2ccccc21)Nc1ccccc1`, the displacement was 30.7%.
For `COc1ccc(/C=C2/SC(=O)N(CNc3ccc(Br)cc3C)C2=O)cc1`, the displacement was found to be 4.5%.
As to `CC1(C)NN(c2ccccc2)C(=S)N1CN1CCOCC1`, the displacement was 55.9%.
Consider `O=C1ON=C(c2ccccc2)/C1=C/c1cccnc1`, for which the displacement was -9.2%.
`N#C/C(=C\c1ccc(-c2cccc(Cl)c2)o1)c1ccc(Cl)cc1`: the displacement is -3.8%.
As for `CC1=NN(c2ccccc2)C(=O)C1C(C)C[N+](=O)[O-]` (configuration not stated), the displacement worked out at -9.8%.
On to `Nc1c(Cl)cc2c(c1Oc1ccccc1)C(=O)c1ccccc1C2=O`, for which the displacement was determined as 8.6%.
Regarding `O=C(CN1C(=O)c2ccccc2C1=O)Nc1cc(Cl)ccc1C(=O)O`, the displacement was found to be -6.4%.
As for `Cc1cc(/C=N/N2C(=O)c3ccccc3C2=O)c(C)n1-c1ccccc1`, the figure is 11.4%.
As to `COCCOC(=O)c1c(C)oc2ccc(OCc3c(F)cccc3Cl)cc12`, the displacement was determined as 6.9%.
`O=[N+]([O-])c1ccc(/C=N/c2nc3c(s2)CCCC3)cc1`: the displacement turned out to be 6.6%.
For the molecule `CCc1cc2c(=O)c(-c3nc4ccccc4s3)coc2c(CN2CCOCC2)c1O`, the displacement is 1%.
In the case of `O=C(Nc1ccccc1)c1ccccc1N=Cc1ccc(Cl)c([N+](=O)[O-])c1` it was 6.6%; in that of `COc1ccc(/C=C/C(=O)NC(C)Cc2ccccc2)cc1OC` (configuration not stated), -5.6%.
